Source: PubChem BioAssay (National Center for Advancing Translational Sciences (NCATS))
Only a selection was taken, and hits are over-represented in it overall.
IDH1 R132H inh – inhibitors of human mutant IDH1 R132H; O75874; Potency, µM (series often up to 76.6 µM), for the others: at the top dose activity change, negative = inhibition, usual class: inhibitors; IDH1-R132H enzyme, NADPH consumption, diaphorase/resazurin fluorescence; AID 602179; 390,000 tested, 0.093% active; note: potency is the fitted concentration of half-maximal effect; % is set by controls: 0 for no effect and ±100 for the full control effect; nearly all actives have a fitted effect of over 65% in size
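IDH1-R132H (0.5 ug/mL dispensed) in pH 7.5 Tris buffer was preincubated 30 min with compound, then given a substrate mix of 0.016 mM NADPH and 2 mM alpha-KG for 80 min at room temperature; remaining NADPH was read by diaphorase/resazurin fluorescence.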
ASM inhibitor – blocks human secretory acid sphingomyelinase | P17405 | Potency, µM (series often up to 57.5 µM), inactives show at the highest dose activity change, negative = inhibition, hits mostly inhibitors | 340,000 tested, 0.006% active | placental ASM, HMU-PC fluorogenic substrate, 60 min; note: potency is the fitted concentration of half-maximal effect
Target sequence (P17405 47-631 limits assumed): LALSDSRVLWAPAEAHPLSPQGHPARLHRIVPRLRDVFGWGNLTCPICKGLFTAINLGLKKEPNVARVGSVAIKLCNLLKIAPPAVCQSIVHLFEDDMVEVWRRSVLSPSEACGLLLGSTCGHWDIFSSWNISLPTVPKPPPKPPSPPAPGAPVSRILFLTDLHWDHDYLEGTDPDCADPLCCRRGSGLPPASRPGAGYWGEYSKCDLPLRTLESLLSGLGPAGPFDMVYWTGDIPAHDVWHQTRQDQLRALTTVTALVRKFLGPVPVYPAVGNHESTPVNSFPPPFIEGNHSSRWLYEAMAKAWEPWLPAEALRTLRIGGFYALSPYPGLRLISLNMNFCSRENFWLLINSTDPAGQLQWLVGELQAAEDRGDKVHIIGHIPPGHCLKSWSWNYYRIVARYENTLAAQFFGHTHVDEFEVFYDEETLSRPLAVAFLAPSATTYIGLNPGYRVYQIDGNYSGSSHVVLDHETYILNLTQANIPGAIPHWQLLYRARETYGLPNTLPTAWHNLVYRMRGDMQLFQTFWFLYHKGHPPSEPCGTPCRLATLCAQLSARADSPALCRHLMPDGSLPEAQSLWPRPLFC
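Fluorogenic HMU-PC substrate (9 uM final) is turned over by placental ASM in 60 min at 37 C after a 10 min compound preincubation. Reaction ended by alkaline stop (pH 10), with fluorescence read at 386/447 nm.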
ClpP mod – qHTS Assay for Activators of ClpP. ATP-dependent Clp protease proteolytic subunit (Bacillus subtilis (strain 168)), P80244. purified B. subtilis ClpP, FRET peptide cleavage, 20 min. Potency, µM (highest dose often 57.5 µM), for the others: top-dose activity change, negative = active. 340,000 tested, 1.9% active. AID 651965, 2013; active = well fitted falling curve with a large enough effect; inconclusive = small, poorly fitted or top-dose-only effect; inactive = no such curve, though single readings can be large or run the other way; note: potency is the fitted concentration of half-maximal effect; the source files actives as falling curves though it sought activators and does not explain the sign; nearly all actives have a fitted effect of over 65% in size
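FRET quenching reversal measured ClpP activation: 10 microg/mL B. subtilis ClpP at pH 8 with the FRET-FV decapeptide, read at 430 nm after 320 nm excitation. The 20-min minus 0-min signal was scaled between DMSO/no-enzyme wells and ADEP (5.8 microM final).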
Mito fusion yeast – mitochondrial division inhibition or fusion activation | 320,000 tested, 0.23% active | AID 485298 | S. cerevisiae fusion-defective mutant growth rescue, CellTiterGlo 48 h | Potency, µM (doses to about 46.1 µM), inactives show top-dose growth rescue (activation), most hits filed as activators; note: potency is the fitted concentration of half-maximal effect; % of control where 0% means no effect; nearly all actives have a fitted effect of over 45% in size
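Yeast fusion mutant, YPEG (non-fermentable carbon), compound, 48 h at 37C non-permissive; CellTiterGlo added, 10 min RT, luminescence read. Rescued growth = division inhibition.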
RGS4 inh – blocks human RGS4-accelerated GTP hydrolysis | P49798 | Transcreener GDP fluorescence polarization, RGS4-accelerated GTP hydrolysis | Potency, µM (top dose mostly 114 µM), without a hit: at the top dose activity change, negative = inhibition, most hits filed as inhibitors | 390,000 tested, 0.039% active | AID 504845; note: potency is the fitted concentration of half-maximal effect; % is set by controls: 0 for no effect and ±100 for the full control effect; nearly all actives have a fitted effect of over 75% in size
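MLSMR compounds (23 nl, pin-transferred) preincubated 10 min at room temperature with a 500nM (2x) first reagent, then RGS4 at 900nM (2x) plus Transcreener GDP mix added; fluorescence polarization (620/688 nm) read before and after 90 min at 30 °C.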
LDHA inh – blocks human lactate dehydrogenase A; P00338; purified LDHA, NADH/diaphorase-resazurin fluorescence; stronger effect = lower value; activity change, % (values are at about 110 or 230 µM); 480,000 tested, 0.15% active; AID 1347041; in the data active = activity change below about -30%; inconclusive = mostly about -25% to -30%;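 note: plate controls were DMSO wells for no effect and wells without enzyme for full effect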
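Enzyme activity of human lactate dehydrogenase 5 (2 nM; 0.06 mM NADH, 0.2 mM pyruvate, 5 min, RT) is measured via a resazurin/diaphorase fluorescence readout of residual NADH.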
Resorufin autofl – autofluorescence interference, mutant IDH1 hit counter-screen; shares compounds with IDH1 R132H inh; Resorufin detection reagent fluorescence interference, cell-free; inhibition of signal, % at 51.2 µM; 750 tested, under 10 active; AID 623980;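 note: 0% = wells with normal resorufin and full inhibition = wells lacking resorufin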
IDH1 WT – wild-type IDH1 (human) inhibition counterscreen. 750 tested, 9% active. Potency, µM (highest dose often 115 µM), for inactives: at the highest dose activity change, negative = inhibition, usual class: inhibitors. AID 623995. shares compounds with IDH1 R132H inh. WT IDH1 enzyme, NADPH diaphorase/resazurin fluorescence;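 note: potency is the fitted concentration of half-maximal effect; 0% = full WT IDH1 enzyme control and full inhibition = no enzyme wells; nearly all actives have a fitted effect of over 55% in size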
mIDH1 confirm – mutant IDH1 (human) inhibition, confirmed; Potency, µM (top dose mostly 76.6 µM), inactives show top-dose activity change, negative = inhibition, usual class: inhibitors; 750 tested, 83% active; shares compounds with IDH1 R132H inh; IDH1 R132H enzyme, NADPH diaphorase/resazurin fluorescence; note: potency is the fitted concentration of half-maximal effect; nearly all actives have a fitted effect of over 50% in size
Numbers without * were called inactive; ? = inconclusive; · = no result given. Unless noted, calls come from the whole dose curve; as a rule, active = well fitted curve in the direction sought with a large enough effect; inconclusive = small, poorly fitted or top-dose-only effect, or another doubt; inactive = no such curve, though single readings can be large; an effect the other way counts as inactive or inconclusive.

SMILES | IDH1 R132H inh | ASM inhibitor | ClpP mod | Mito fusion yeast | RGS4 inh | LDHA inh | Resorufin autofl | IDH1 WT | mIDH1 confirm
N#CC1C(=O)NC(c2ccccc2)=CC1c1ccccc1 (stereo not drawn) | 52µM* | 81% | · | · | -2% | ? | -6 | 160% | 45µM*
CCOc1ccc(N2C(=O)c3[nH]nc(-c4ccccc4)c3C2c2ccc(O)c(OC)c2)cc1 (stereo not drawn) | ? | · | -7% | 4% | -18% | 6 | 0 | 1% | 20µM*
CCN(C(=O)CSc1nc2n[nH]c(C)c2c(=N)n1-c1ccc(Cl)c(C)c1)c1cccc(C)c1 | 46µM* | -11% | ? | -9% | 6% | -3 | -1 | -11% | 22µM*
Cc1cc(NC(=O)CCC(=O)N(c2ccccc2)C(C(=O)NC2CCCC2)c2ccc(F)cc2)no1 (stereo not drawn) | ? | 32% | · | -2% | 15% | -13 | -6 | -4% | ?
CCCCCCCCCCOc1ccc(C(=O)Oc2ccc(Cl)cc2Cl)cc1 | · | · | · | · | · | -9 | · | · | ·
Cc1cc(C)cc(N(C(=O)Cc2cccs2)C(C(=O)NC2CCCC2)c2ccc(C)o2)c1 (stereo not drawn) | 7.4µM* | -2% | 1% | -4% | 10% | -1 | -8 | 10% | 4µM*
COc1cc2[nH]c(=O)n(Cc3ccc(C(=O)NCCCN4CCC(C)CC4)cc3)c(=O)c2cc1OC | -6% | -3% | ? | -1% | 14% | -9 | · | · | ·
COc1ccc(NS(=O)(=O)c2ccc(Cl)c(NC(=O)c3ccccc3F)c2)cc1 | 2% | -19% | -1% | · | -15% | -1 | · | · | ·
Cc1cc(C)n2nc(C(=O)Nc3nc(-c4cccc(Br)c4)cs3)nc2n1 | · | · | · | · | · | 7 | · | · | ·
CC(=O)c1cc(CC(=O)O)cs1 | · | · | · | · | · | 11 | · | · | ·
CCOC(=O)C1CCCN(C(=S)NC2CCCC2)C1 (stereo not drawn) | ? | 5% | · | -2% | 2% | -2 | 1 | 11% | -2%
CCc1ccc2oc(C(=O)Nc3ccc(S(=O)(=O)N(CC)c4ccccc4)cc3)cc(=O)c2c1 | · | · | · | · | · | 5 | · | · | ·
COc1cc(C2c3c(-c4ccccc4O)n[nH]c3C(=O)N2CCO)ccc1OCc1ccccc1 (stereo not drawn) | ? | · | 1% | · | -1% | -5 | 1 | -5% | 28µM*
O=C(O)CCc1nn2c3ccccc3n(CC(=O)c3ccccc3)c2nc1=O | 5% | -1% | 32µM* | -1% | 0% | -1 | · | · | ·
Cc1cc(SCC(=O)NCCC#N)nc2ccccc12 | · | · | · | · | · | -19 | · | · | ·
Cc1cccc(-c2c3c(=O)n(C)c(=O)n(C)c3cn2-c2cc(N)c(Cl)cc2Cl)c1 | 35µM* | · | ? | · | -21% | 20 | -2 | -21% | ?
O=C(O)c1[nH]c2ccccc2c1C(c1cc(Br)ccc1O)c1c(C(=O)O)[nH]c2ccccc12 | 41µM* | -15% | -5% | -2% | -35% | -6 | 11 | 71µM* | 25µM*
Cn1nc(C(=O)OCC(=O)NC(=O)c2ccc(OC(F)F)cc2)c2ccccc2c1=O | · | · | · | · | · | -2 | · | · | ·
O=C(CCNC(=O)c1ccccc1)NCc1coc(-c2cccs2)n1 | · | · | · | · | · | -8 | · | · | ·
